{"source": "PubChem BioAssay (EPA / NIEHS)", "note": "Results filed as inconclusive are left out. Calls of active or inactive are those of the source. The calls were made as follows, unless noted: active = hit-call score of the fitted dose curve at least 0.9, where 1 is the maximum; inconclusive = response in the unintended direction; inactive = score below 0.9.", "data": [{"target": "rat Glutamate, AMPA Site (AMPA), Gria1 (gene 50592) (UniProt P19490)", "sequence (P19490 whole entry, looked up)": "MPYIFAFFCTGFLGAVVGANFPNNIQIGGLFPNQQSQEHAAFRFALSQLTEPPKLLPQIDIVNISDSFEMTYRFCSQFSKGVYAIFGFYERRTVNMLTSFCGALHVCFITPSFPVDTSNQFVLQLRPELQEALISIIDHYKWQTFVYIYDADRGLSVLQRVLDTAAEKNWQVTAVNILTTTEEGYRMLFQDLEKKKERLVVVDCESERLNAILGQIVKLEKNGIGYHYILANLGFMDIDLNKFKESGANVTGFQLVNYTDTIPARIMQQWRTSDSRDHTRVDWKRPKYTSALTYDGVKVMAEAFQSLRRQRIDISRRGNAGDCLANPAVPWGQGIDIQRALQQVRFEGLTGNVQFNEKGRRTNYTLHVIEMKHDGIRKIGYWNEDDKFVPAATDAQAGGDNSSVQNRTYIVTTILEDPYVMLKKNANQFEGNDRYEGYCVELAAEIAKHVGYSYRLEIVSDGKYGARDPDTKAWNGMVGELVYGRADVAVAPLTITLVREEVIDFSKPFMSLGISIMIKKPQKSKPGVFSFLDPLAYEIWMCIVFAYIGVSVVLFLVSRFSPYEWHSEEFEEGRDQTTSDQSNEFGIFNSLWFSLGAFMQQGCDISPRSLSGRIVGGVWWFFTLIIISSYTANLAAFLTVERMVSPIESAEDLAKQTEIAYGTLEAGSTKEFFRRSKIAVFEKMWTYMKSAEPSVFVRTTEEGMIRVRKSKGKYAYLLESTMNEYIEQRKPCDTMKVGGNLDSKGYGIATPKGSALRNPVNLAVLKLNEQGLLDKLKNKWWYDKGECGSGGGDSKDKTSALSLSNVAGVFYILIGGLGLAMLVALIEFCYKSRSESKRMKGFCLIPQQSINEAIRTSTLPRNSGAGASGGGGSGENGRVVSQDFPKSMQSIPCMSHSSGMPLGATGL", "experiment": "NVS_LGIC_rAMPA: NovaScreen (NVS) Ligand-Gated Ion Channel Assay for rat Glutamate, AMPA Site (AMPA) (AID 2283324)", "protocol": "NVS_LGIC_rAMPA is a biochemical, single-readout assay that uses extracted gene-proteins from Rat forebrain membranes in a tissue-based cell-free assay. Measurements were taken 1 hour after chemical dosing in a 48-well plate.NVS_LGIC_rAMPA is one of one assay component(s) measured or calculated from the NVS_LGIC_rAMPA assay. It is designed to make measurements of radioligand binding, a form of binding reporter, as detected with scintillation counting signals by Filter-based radiodetection technology.Data from the assay component NVS_LGIC_rAMPA was analyzed into 1 assay endpoint. This assay endpoint, NVS_LGIC_rAMPA, was analyzed in the positive analysis fitting direction relative to DMSO as the negative control and baseline of activity. Using a type of binding reporter, loss-of-signal activity can be used to understand changes in the binding as they relate to the gene Gria1. Furthermore, this assay endpoint can be referred to as a primary readout, because the performed assay has only produced 1 assay endpoint. To generalize the intended target to other relatable targets, this assay endpoint is annotated to the ion channel intended target family, where the subfamily is ligand-gated ion channel.\nBinding assays used specific radioligands (tritiated, iodinated) with non-radioactive competitive displacement ligands in agonist or antagonist protocols (as indicated) and various reference compounds and inhibitors to titrate specific binding to receptors and transporters. Most enzyme assays (CYPs, kinases, phosphatases, proteases, HDACs) used recombinant protein and specific substrates (fluorescence mostly, some colorimetric and radioactive) and inhibitors, followed by a biochemical separation of substrate and product. All assays for the biochemical HTS were initially run in duplicate at a single concentration (10 uM for CYP450 assays and 25 uM for all others). Assay-chemical combinations meeting a pre-defined threshold (e.g., 30% inhibition and other criteria defined below) were then run in singleton concentration-response format with maximum concentration of 20 uM for CYPs and 50 uM for all others. Each assay was run with positive and negative controls, and concurrent controls on every plate. The follow-up (secondary) screen tested active chemical-pairs in concentration series, as well as a few additional assays not tested in the primary screen, some selected negative inactives, and several cases re-run in the concentration series for confirmatory purposes.", "values": [{"smiles": "CC1=CC(=O)CC(C)(C)C1", "outcome": "inactive"}, {"smiles": "O=C(OC[C@H]1O[C@@H](OC(=O)c2cc(O)c(O)c(OC(=O)c3cc(O)c(O)c(O)c3)c2)[C@H](OC(=O)c2cc(O)c(O)c(OC(=O)c3cc(O)c(O)c(O)c3)c2)[C@@H](OC(=O)c2cc(O)c(O)c(OC(=O)c3cc(O)c(O)c(O)c3)c2)[C@@H]1OC(=O)c1cc(O)c(O)c(OC(=O)c2cc(O)c(O)c(O)c2)c1)c1cc(O)c(O)c(OC(=O)c2cc(O)c(O)c(O)c2)c1", "AC50": "9.44 µM (active)"}, {"smiles": "CC(=O)OCCC(C)C", "outcome": "inactive"}, {"smiles": "CC(C)=CCCC(C)=CC=O", "outcome": "inactive"}, {"smiles": "Cn1c(=O)cc(Oc2ccc(F)cc2F)c2cnc(NCC(C)(C)O)nc21", "outcome": "inactive"}]}, {"target": "human Peripheral-type Benzodiazepine Receptor (PBR), TSPO (gene 706) (UniProt P30536)", "sequence (P30536 whole entry, looked up)": "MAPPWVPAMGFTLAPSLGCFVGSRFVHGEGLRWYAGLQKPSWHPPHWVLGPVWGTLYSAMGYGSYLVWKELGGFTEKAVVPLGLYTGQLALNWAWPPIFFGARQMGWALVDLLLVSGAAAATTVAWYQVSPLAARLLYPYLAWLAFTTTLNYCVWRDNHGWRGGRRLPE", "experiment": "NVS_MP_hPBR: NovaScreen (NVS) Membrane Protein Assay for human Peripheral-type Benzodiazepine Receptor (PBR) (AID 2283331)", "outline": "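Scintillation counts of filter-bound radioligand served as read-out after 1 h chemical dosing of human colonic membrane preparations. Activity was scored as signal loss against DMSO; initial duplicates at 25 uM, confirmatory concentration series afterward.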", "values": [{"smiles": "CC(C)(O)c1coc(S(=O)(=O)NC(=O)Nc2c3c(cc4c2CCC4)CCC3)c1", "outcome": "inactive"}, {"smiles": "CC(C)CCO", "AC50": "15.8 µM (active)"}, {"smiles": "O=C(OC[C@H]1O[C@@H](OC(=O)c2cc(O)c(O)c(OC(=O)c3cc(O)c(O)c(O)c3)c2)[C@H](OC(=O)c2cc(O)c(O)c(OC(=O)c3cc(O)c(O)c(O)c3)c2)[C@@H](OC(=O)c2cc(O)c(O)c(OC(=O)c3cc(O)c(O)c(O)c3)c2)[C@@H]1OC(=O)c1cc(O)c(O)c(OC(=O)c2cc(O)c(O)c(O)c2)c1)c1cc(O)c(O)c(OC(=O)c2cc(O)c(O)c(O)c2)c1", "AC50": "5.11 µM (active)"}, {"smiles": "O=C(O)c1cccc(N(Cc2cccnc2)c2ccc(OC(F)F)c(OC(F)F)c2)c1", "outcome": "inactive"}, {"smiles": "COc1ccc2sc(C(=O)Nc3nnn[nH]3)c(OC(C)C)c2c1", "AC50": "25 µM (active)"}]}, {"target": "Glutamate receptor ionotropic, kainate 1 (Rattus norvegicus) (UniProt P22756)", "sequence (P22756 whole entry, looked up)": "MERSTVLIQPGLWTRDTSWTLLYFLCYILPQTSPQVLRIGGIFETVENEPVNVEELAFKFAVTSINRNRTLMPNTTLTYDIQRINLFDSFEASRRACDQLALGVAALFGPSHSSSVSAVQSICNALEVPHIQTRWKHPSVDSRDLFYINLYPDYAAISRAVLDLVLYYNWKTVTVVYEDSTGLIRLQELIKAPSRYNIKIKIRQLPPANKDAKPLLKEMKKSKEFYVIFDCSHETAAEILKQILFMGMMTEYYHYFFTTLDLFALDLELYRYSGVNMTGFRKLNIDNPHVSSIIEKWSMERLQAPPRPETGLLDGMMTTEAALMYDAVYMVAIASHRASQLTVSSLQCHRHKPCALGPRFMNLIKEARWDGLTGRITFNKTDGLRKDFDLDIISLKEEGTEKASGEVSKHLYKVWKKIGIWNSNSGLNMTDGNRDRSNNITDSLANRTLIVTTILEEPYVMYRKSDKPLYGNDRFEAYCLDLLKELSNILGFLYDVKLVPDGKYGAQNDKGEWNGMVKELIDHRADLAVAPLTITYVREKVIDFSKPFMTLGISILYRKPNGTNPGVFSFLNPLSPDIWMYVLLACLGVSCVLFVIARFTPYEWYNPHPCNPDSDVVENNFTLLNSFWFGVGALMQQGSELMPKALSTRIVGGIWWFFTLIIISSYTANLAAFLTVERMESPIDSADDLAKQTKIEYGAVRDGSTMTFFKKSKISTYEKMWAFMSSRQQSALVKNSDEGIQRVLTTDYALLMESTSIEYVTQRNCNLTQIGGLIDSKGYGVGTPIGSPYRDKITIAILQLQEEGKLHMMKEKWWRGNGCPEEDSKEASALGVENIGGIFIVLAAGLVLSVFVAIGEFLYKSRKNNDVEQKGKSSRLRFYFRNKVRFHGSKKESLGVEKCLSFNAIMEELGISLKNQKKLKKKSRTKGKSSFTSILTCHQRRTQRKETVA", "experiment": "NVS_IC_rKAR: NovaScreen (NVS) Ion Channel Assay for rat Kainic Acid Receptors (KAR) (AID 2283334; active = hit-call score of the fitted dose curve at least 0.9, where 1 is the maximum; inactive = score below 0.9)", "outline": "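Radioligand displacement binding using rat forebrain membranes, 1 h incubation, filter-based scintillation counting. Screened in duplicate at 25 uM, with actives retested in concentration-response up to 50 uM; fitted against DMSO.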", "values": [{"smiles": "On1ccccc1=S", "outcome": "inactive"}, {"smiles": "CCC(C)(C)C(=O)O[C@H]1C[C@@H](C)C=C2C=C[C@H](C)[C@H](CC[C@@H]3C[C@@H](O)CC(=O)O3)[C@H]21", "outcome": "inactive"}, {"smiles": "COC(=O)CC(=O)OC", "outcome": "inactive"}, {"smiles": "COc1ccc2sc(C(=O)Nc3nnn[nH]3)c(OC(C)C)c2c1", "outcome": "inactive"}]}, {"target": "rat Peripheral-type Benzodiazepine Receptor (PBR), Tspo (gene 24230) (UniProt P16257)", "sequence (P16257 whole entry, looked up)": "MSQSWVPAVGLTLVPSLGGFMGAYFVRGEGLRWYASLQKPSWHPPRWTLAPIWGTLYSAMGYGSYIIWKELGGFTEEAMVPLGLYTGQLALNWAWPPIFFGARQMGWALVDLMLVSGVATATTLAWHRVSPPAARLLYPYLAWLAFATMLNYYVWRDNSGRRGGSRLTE", "experiment": "NVS_MP_rPBR: NovaScreen (NVS) Membrane Protein Assay for rat Peripheral-type Benzodiazepine Receptor (PBR) (AID 2283335)", "outline": "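Radioligand displacement, rat kidney membrane prep, 1 h exposure, filter-based scintillation read; DMSO baseline, loss-of-signal scored. Primary screen at 25 uM in duplicate, actives followed up in concentration series.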", "values": [{"smiles": "O=C(OC[C@H]1O[C@@H](OC(=O)c2cc(O)c(O)c(OC(=O)c3cc(O)c(O)c(O)c3)c2)[C@H](OC(=O)c2cc(O)c(O)c(OC(=O)c3cc(O)c(O)c(O)c3)c2)[C@@H](OC(=O)c2cc(O)c(O)c(OC(=O)c3cc(O)c(O)c(O)c3)c2)[C@@H]1OC(=O)c1cc(O)c(O)c(OC(=O)c2cc(O)c(O)c(O)c2)c1)c1cc(O)c(O)c(OC(=O)c2cc(O)c(O)c(O)c2)c1", "AC50": "0.715 µM (active)"}, {"smiles": "Cc1c(-c2cccnc2)c2ccccc2n1CCCCC(=O)O", "AC50": "9.13 µM (active)"}, {"smiles": "O=C(O)c1cc(N=Nc2ccc(S(=O)(=O)Nc3ccccn3)cc2)ccc1O", "AC50": "0.655 µM (active)"}, {"smiles": "Cn1c(=O)cc(Oc2ccc(F)cc2F)c2cnc(NCC(C)(C)O)nc21", "AC50": "9.69 µM (active)"}, {"smiles": "COc1ccc2sc(C(=O)Nc3nnn[nH]3)c(OC(C)C)c2c1", "AC50": "25 µM (active)"}]}, {"target": "bovine Gamma-Aminobutyric Acid Type A Receptor Agonist (GABAR Agonist), GABRA1 (gene 780973) (UniProt P08219)", "sequence (P08219 whole entry, looked up)": "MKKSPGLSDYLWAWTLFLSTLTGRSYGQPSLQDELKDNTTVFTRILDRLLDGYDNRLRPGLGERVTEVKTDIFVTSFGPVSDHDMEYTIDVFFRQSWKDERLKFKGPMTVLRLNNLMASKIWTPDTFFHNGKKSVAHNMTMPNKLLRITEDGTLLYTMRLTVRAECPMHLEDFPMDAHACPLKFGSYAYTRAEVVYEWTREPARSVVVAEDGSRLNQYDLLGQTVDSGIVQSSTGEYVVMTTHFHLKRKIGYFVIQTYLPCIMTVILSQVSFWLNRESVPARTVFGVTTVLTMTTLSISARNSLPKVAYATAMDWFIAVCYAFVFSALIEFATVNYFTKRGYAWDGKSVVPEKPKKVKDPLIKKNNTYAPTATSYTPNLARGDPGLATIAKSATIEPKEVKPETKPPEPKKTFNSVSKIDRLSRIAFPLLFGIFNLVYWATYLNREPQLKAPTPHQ", "experiment": "NVS_LGIC_bGABAR_Agonist: NovaScreen (NVS) Ligand-Gated Ion Channel Assay for bovine Gamma-Aminobutyric Acid Type A Receptor Agonist (GABAR Agonist) (AID 2283338)", "outline": "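Radioligand binding to bovine cerebellar membranes in agonist format, read by filter-based scintillation counting after 1 h. Primary screen in duplicate at 25 uM, with actives followed in concentration series. Gain of signal versus DMSO.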", "values": [{"smiles": "CCCCCCCCCCCCCCCO", "outcome": "inactive"}, {"smiles": "Nc1cccc(N)c1", "AC50": "6.48 µM (active)"}, {"smiles": "CC(=O)OC[C@H]1O[C@@](COC(C)=O)(O[C@H]2O[C@H](COC(C)=O)[C@@H](OC(C)=O)[C@H](OC(C)=O)[C@H]2OC(C)=O)[C@@H](OC(C)=O)[C@@H]1OC(C)=O", "outcome": "inactive"}, {"smiles": "O=C(O)CCN(C1(C(=O)NO)CCCC1)S(=O)(=O)c1ccc(Oc2ccc(F)cc2)cc1", "AC50": "7.72 µM (active)"}, {"smiles": "Cc1ccc(C)c(O)c1", "outcome": "inactive"}]}]}
